SARS 3CLpro inh = SARS-CoV 3CLpro protease inhibition; P0C6X7; recombinant SARS-CoV 3CLpro, quenched FRET peptide cleavage; inhibition, % at 6 µM; 290,000 compounds, 0.14% hits; AID 1706; in the data active = inhibition above about 12%
VHR inh abs = inhibitors of human VHR1 phosphatase (DUSP3) | recombinant VHR phosphatase, pNPP absorbance | 290,000 compounds, 0.52% hits | inhibition, % at 13.3 µM | P51452; in the data active = inhibition above about 50%
Target sequence (P51452 whole entry, looked up): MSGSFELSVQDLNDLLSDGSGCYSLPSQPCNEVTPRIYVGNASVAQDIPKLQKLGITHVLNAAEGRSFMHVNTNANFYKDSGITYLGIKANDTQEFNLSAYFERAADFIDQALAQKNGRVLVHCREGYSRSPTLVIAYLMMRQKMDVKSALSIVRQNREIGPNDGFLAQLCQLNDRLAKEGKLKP
Mtb FBA inh = Mtb fructose-bisphosphate aldolase inhibition. 360,000 compounds, 2.3% hits. inhibition, % at 1 µM. AID 588726. P9WQA3. purified M. tuberculosis FBA, fluorescence read-out; in the data active = inhibition above about 27%;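 also: 0% = vehicle and 100% = reference inhibitor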
Target sequence (P9WQA3 whole entry, looked up): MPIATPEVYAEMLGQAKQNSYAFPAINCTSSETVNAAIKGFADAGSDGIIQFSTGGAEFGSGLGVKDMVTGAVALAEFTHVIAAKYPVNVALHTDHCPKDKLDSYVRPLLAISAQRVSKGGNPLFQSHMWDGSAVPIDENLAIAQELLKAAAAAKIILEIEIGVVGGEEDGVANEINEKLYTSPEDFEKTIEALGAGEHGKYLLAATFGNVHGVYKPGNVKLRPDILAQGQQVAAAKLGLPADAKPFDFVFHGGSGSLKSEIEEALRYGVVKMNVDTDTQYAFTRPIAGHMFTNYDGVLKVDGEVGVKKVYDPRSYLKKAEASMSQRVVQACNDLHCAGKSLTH
CCHF vOTU inh = blocks the CCHF virus ovarian tumor domain protease | inhibition, % at 11.5 µM | 370,000 compounds, 0.55% hits | CCHFV vOTU protease, Pep-AMC fluorescence | AID 651958; also: 0% = vehicle wells with enzyme and 100% = no enzyme wells
RecA intein inh = blocks M. tuberculosis RecA intein splicing | inhibition, % (test concentration not listed) | 290,000 compounds, 0.75% hits | P9WHJ3 | cell-free RecA intein splicing, fluorescence; in the data active = inhibition above about 30%;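 also: 0% = vehicle wells and 100% = reference inhibitor control wells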
GDH-TPI counter = inhibits GDH-TPI coupling enzymes, artifact for Mtb FBA screen; 360,000 compounds, 1.2% hits; inhibition, % at 4.8 µM; GDH-TPI coupled enzyme counterscreen, NADH absorbance;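 also: 0% = DMSO wells and 100% = wells lacking the enzyme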
An asterisk follows results filed as active; i = inactive; ? = inconclusive; · = not tested or not shown; + = active, no number. Compounds with a hit are over-represented: about 4.7% of the library has one in this group of screens. Rule as the data show it, unless noted: active = inhibition above about 30%; inactive = the rest.

SMILES	SARS 3CLpro inh	VHR inh abs	Mtb FBA inh	CCHF vOTU inh	RecA intein inh	GDH-TPI counter
COC(=O)[C@@]12CCCCC3=C1N(CCC3)C(=O)[C@H]2CC(=O)NCCC(C)C	·	·	·	-2.4	·	·
COC(=O)c1cccc(CC2(C)C(=O)Nc3cc(-c4ccccc4Cl)ccc32)c1 (stereo unspecified)	·	·	0.2	24.1	·	6.2
O=S(=O)(Nc1cccc2ccccc12)c1ccccc1	7.1	8.5	1.3	-2.2	-0.1	13.9
CO[C@H]1C=CO[C@@]2(C)Oc3c(C)c(O)c4c(O)c(c(C=NN5CCN(C)CC5)c(O)c4c3C2=O)NC(=O)C(C)=CC=C[C@H](C)[C@H](O)[C@@H](C)[C@@H](O)[C@@H](C)[C@H](OC(C)=O)[C@@H]1C	1.5	-14.6	-13.3	22.5	?	40.1*
Cc1cc(C)cc(NCc2cc3c(cc2[N+](=O)[O-])OCO3)c1	-0.6	42.0	0.1	8.6	13.3	9.2
Cc1cccc(/N=C/c2c(O)[nH]c3ccccc23)n1	3.9	-0.8	0.2	-4.0	·	45.0*
CCCc1[nH]nc2c1C(c1ccc(OC(=O)N3CCOCC3)c(OC)c1)C(C#N)=C(N)O2 (stereo unspecified)	1.3	-4.1	-2.6	-6.3	42.2*	-5.3
O=C(NC1CCCCC1)C(c1ccco1)N(Cc1cccs1)C(=O)Cn1nnc2ccccc21 (stereo unspecified)	-1.9	-20.8	-1.1	-15.8	·	4.8
Cc1ccc(/C=C/C(=O)Nc2nnc(SCc3ccc(C#N)cc3)s2)o1	2.6	59.9*	2.0	5.0	0.3	11.0
COc1ccccc1C(=O)NC(=O)Nc1c(C)cc(C)cc1C	-2.0	-12.8	3.2	-2.6	2.0	7.0
Fc1ccccc1N1CC(c2ccccc2)C(c2cccs2)=N1 (stereo unspecified)	-5.4	24.4	161.0*	-63.8	·	-2.8
COc1ccc(CCNC(=O)c2cc3c(=O)n4ccccc4nc3n(CC3CCCO3)c2=N)cc1OC (stereo unspecified)	1.8	4.3	3.4	-9.3	·	3.5
O=C1NN(c2ccccc2)C(=O)/C1=C/c1ccc(Sc2cccc3ccccc23)o1	2.8	51.3*	-1.8	10.9	-0.5	0.7
Cc1ccc(CNc2nc3ccccc3n3nnnc23)cc1	-4.0	12.1	2.3	3.4	0.5	5.1
COc1ccc(/C=C(/C(=O)c2cccs2)N2C=CC=CC2=C(C#N)C#N)cc1	-1.4	26.2	6.2	2.7	0.4	13.6
c1ccc(-c2ccc(-c3ccccn3)s2)nc1	-2.2	-2.7	+	-214.5	-3.1	28.7
Cc1cc(-c2nc3ncccc3o2)ccc1NC(=O)CC(C)C	-5.4	-5.4	+	-35.1	-3.8	13.9
CCN(CC(=O)Nc1ccc(NC(C)=O)cc1)C(=O)c1ccc(N2CCC(C)CC2)c([N+](=O)[O-])c1	·	·	0.7	5.1	·	-1.8
O=C(O)c1ccc(-n2cccc2/C=N\NC(=O)c2cc3cc(Br)ccc3o2)cc1	-0.5	24.6	1.7	18.2	-0.2	35.9*
COc1ccc(-c2c(-c3cc(OC)cc(OC)c3)n(C)c3ccc(-c4ccc(OC)cc4F)cc23)cc1	·	·	4.9	1.3	·	14.1
O=C1CN(C(=O)COC(=O)CCc2ccccc2O)c2ccccc2N1	·	·	2.0	-2.2	·	-2.2
O=C(CSc1nnc(-c2cccnc2)n1Cc1ccco1)Nc1ccc(Cl)c(Cl)c1	·	·	·	1.8	·	·
O=C(Cn1c(=O)oc2ccccc21)Nc1ccc(F)c(F)c1	-1.4	56.9*	0.0	0.6	0.9	-4.0
CC1(C)Cc2c(c(N3CCOCC3)nc3sc4c(NCCN)ncnc4c23)CO1	·	·	12.4	-3.0	·	46.8*
Cc1nc(C)c(-c2csc(Nc3ccc(N)cc3)n2)s1	-4.2	57.0*	-1.0	-9.8	·	2.5
SMILES	SARS 3CLpro inh	VHR inh abs	Mtb FBA inh	CCHF vOTU inh	RecA intein inh	GDH-TPI counter
COc1ccc2c(c1)CCc1c(C(=O)N(C)c3ccccc3)noc1-2	-2.8	54.4*	0.0	4.1	-6.1	-2.4
Cc1cn([C@H]2C[C@H](O)[C@@H](CNCc3ccc(CN(C)S(C)(=O)=O)o3)O2)c(=O)[nH]c1=O	·	·	2.5	2.7	·	-15.5
CCOc1ccc(C2C(C#N)=C(N)Oc3n[nH]c(C)c32)cc1OC(=O)C1CC1 (stereo unspecified)	-1.9	0.8	-1.5	-7.3	65.7*	-0.9
NC(=O)C1CCN(C(=O)c2ccc(Cl)c(NC(=O)c3cccs3)c2)CC1	·	·	-2.0	-7.9	·	0.0
CCN(CC(=O)NCc1ccccc1Cl)CC(=O)Nc1c(F)cccc1F	4.3	-6.7	2.2	2.7	2.2	44.2*
O=C(O)CCc1nn2c3ccccc3n(CC(=O)c3ccccc3)c2nc1=O	-0.4	26.4	26.8	-29.0	2.4	-4.7
O=[N+]([O-])c1ccccc1/C=C/C1Nc2cccc3cccc(c23)N1	·	·	·	4.8	·	·
FC(F)(F)c1ccc(C2[C@H]3CN(Cc4cccnc4)[C@H](c4ccccc4)C34CC2(c2cccnc2)C4)cc1 (stereo partly specified)	·	3.5	-1.8	14.8	40.2*	-4.0
Cc1nc(-c2ccccc2)sc1-c1ccnn1C	-0.9	5.5	123.6*	-62.7	0.3	2.2
Cn1ccc2c(-c3ccc(C(=O)O)cc3)cc3c(c21)C1CCC3C1 (stereo unspecified)	·	·	+	-22.3	·	·
COc1ccc(/C=C(\NC(=O)c2ccco2)C(=O)NCCc2nc3ccccc3[nH]2)cc1	0.6	-11.0	0.4	2.8	1.0	5.9
COc1cccc(CNC(=O)c2ccc(CS(=O)(=O)Cc3ccccc3C)o2)c1	-7.1	57.7*	1.5	1.0	-0.9	5.9
COc1ccc(N(C(=O)c2ccco2)C(C(=O)NC2CCCCC2)c2cccs2)cc1OC (stereo unspecified)	-0.6	40.3	0.8	6.0	2.7	-10.3
COc1cc(NC(=O)c2cccs2)ccc1NC(=O)c1ccco1	-1.7	-2.0	1.6	13.6	-2.4	35.1*
CCc1noc(C)c1C(=O)N1CCN(CC(=O)OC)CC1	·	·	·	-4.2	·	·
COc1ccc(NC(=O)c2ccc(Cl)nc2)cc1S(=O)(=O)N1CCOCC1	·	·	2.5	-4.9	·	11.2
O=C(CC1SC(=O)NC1=O)Oc1ccc(/C=N/NC(=O)c2ccccc2O)cc1 (stereo unspecified)	3.5	13.6	2.7	2.9	5.0	41.8*
O=C(Nc1nnc(-c2ccccc2Cl)o1)c1nc2ccccc2s1	0.5	53.3*	1.2	12.8	-0.7	24.4
CC(=O)Nc1c(S(=O)(=O)c2ccccc2)c2nc3ccccc3nc2n1Cc1ccccc1	2.8	15.7	147.9*	-133.3	0.9	11.2
O=C(CCc1c[nH]c2ccccc12)N/N=C/c1ccc2c(c1)OCO2	1.6	15.1	-1.4	19.6	-1.6	37.8*
O=C(CN1C(=O)CSc2ccc(S(=O)(=O)N3CCCCC3)cc21)NCc1ccccc1Cl	2.5	55.6*	4.3	4.0	5.1	5.2
Cc1csc2ncc(C(=O)Nc3ccccc3F)c(=O)n12	·	16.2	-1.7	-1.3	2.0	30.8*
Cc1cccc(OCCC(=O)Nc2ccc(C)c(S(=O)(=O)N3CCCCC3)c2)c1	11.4	51.3*	6.7	7.2	6.9	9.9
O=C(Nc1ccc(F)cc1)C(c1ccccc1OC(F)(F)F)N1CCN(c2cccc(C(F)(F)F)n2)CC1 (stereo unspecified)	·	·	·	20.9	·	·
CCCCC(=O)Nc1c(-c2cccc(OC)c2)c(=O)c2ccccc2n1C	-0.9	58.2*	2.5	-12.8	-4.1	23.1

Screens deposited in PubChem by several laboratories.
